Active and inactive are the calls of the source.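 How the source made its calls: active means cell survival after UV exposure 2 SD above solvent-only control wells at 10 µM, confirmed on one or two repeats; inactive means the rest.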

The nature of the experiment: protection of CHO cells from pyrene-fatty acid UV killing, primary screen, phospholipid biosynthesis inhibitor project, ZR-82 cells, Analyticon library, screen 2 (AID 1347383).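 Further: survival reflects blocked phospholipid synthesis cutting uptake of the phototoxic fatty acid; compound and fatty acid exposure 3 h then viability read next day.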 As to conditions: ZR-82 CHO cells, CellTiter Blue, at 10 µM, peroxisome-deficient CHO-K1 variant, with DGAT-1, DGAT-2 and ACAT inhibitors.
As for `Oc1cc(O)c2c(c1)O[C@H](c1ccc(O)c(O)c1)[C@@H](O)C2`, the result was inactive. With `CC1(C)C=Cc2c(c3ccccc3[nH]c2=O)O1`, the call was inactive. For `CC(C)=CCCC(C)(O)C1CC[C@]2(C)C1CC[C@@H]1[C@@]3(C)CCC(=O)C(C)(C)[C@@H]3CC[C@]12C` (stereo not given in full), the compound was classed as inactive. Under `CC(C)(O)/C=C/C1=CC(O)C(C)(O)CC1O` (stereo not given) stands “inactive”; under `C=CC(C)(C)c1cc2cc(CC(O)C(C)(C)O)c(OC)cc2oc1=O` (stereo not given), “inactive”.

For the compound `CC(=O)OC/C(=C/C(=O)O)CC[C@@H]1C(C=O)=CC[C@@H]2C(C)(C)CCC[C@@]12C`, the compound was classed as inactive. As to `Cn1c2c(O)c(O)ccc2c(=O)c2c(O)cc3c(c21)C=CC(C)(C)O3`, the compound was called inactive. Turning to `C/C=C(/COC(=O)/C(C)=C/C)C(=O)OC/C=C/c1ccc(OC)cc1`, the compound was classed as inactive.

Consider `CCC/C=C/C=C/C1C[C@@H](O)[C@@H](O)C(=O)[C@H]1CO` (stereo not given in full), for which the result was inactive. Next, `OCCc1ccc(O)cc1O`: “inactive”.

For `Oc1ccccc1-c1c(O)cc(O)c(-c2ccccc2)c1O`, the result was inactive. Next, `C=C(C)C(O)Cc1c(O)cc(CCc2ccccc2)c(CC=C(C)C)c1O` (stereo not given): “inactive”; `C=CC(C)(C)c1c(OC)oc2cccc(C)c2c1=O`: “inactive”. Under `Cc1ccc(C(C)C)c(O)c1` stands “inactive”; under `COc1cc2ccc(=O)oc2cc1OC`, “inactive”; under `C=C1CCC2C(OC(=O)C2(O)COC(C)=O)C2C(=C)C(O)CC12` (stereo not given), “inactive”. Next, `COCc1c(OC)cc2c(c1O)C(O)OCC2` (stereo not given): “inactive”; `C/C1=C\C[C@]2(C)C(=O)C(O)=C([C@H](C)CO)[C@H]2C/C=C(\C)[C@@H](O)CC/C(C)=C/CC1`: “inactive”; `COc1cc(O)cc2occ(-c3ccc(O)cc3)c(=O)c12`: “inactive”. Consider `CCC(C)C(=O)OC1CCC=C2C=CC(C)C(CCC(O)CC(O)CC(=O)OC)C21` (stereo not given), for which the call was inactive. Next, `O=C(NC(CO)Cc1ccccc1)c1ccccc1` (stereo not given): “inactive”; `O=C1CC(c2ccc(O)cc2O)Oc2cc(O)cc(O)c21` (stereo not given): “inactive”. For `COc1cc(CNC(=O)CCCCCCC(C)C)ccc1O`, the outcome was inactive. Next, `CN1[C@@H]2CC[C@H]1CC(OC(=O)C(CO)c1ccccc1)C2` (stereo not given in full): “inactive”; `CCCCCC1CC(O)CC(=O)O1` (stereo not given): “inactive”; `C/C=C/CCc1cc(O)c2c(c1)OC(C)C2CO` (stereo not given): “inactive”. Next, `COc1ccc(-c2coc3cc(O)cc(O)c3c2=O)cc1`: “inactive”. Under `COc1cc(CCc2ccccc2)cc(O)c1C/C=C(\C)CCC=C(C)C` stands “inactive”.

Take `CC(C)(O)C1OC1C1=CC(=O)C2(C)OC2C1O` (stereo not given): the compound was called inactive. In the case of `C/C=C/[C@@H]1C=C[C@@H]2C[C@H](C)CC[C@H]2[C@]1(C)C(O)=C1C(=O)[C@@H](CO)N(C)C1=O`, the call was inactive. As for `CC[C@H](CC[C@@H](C)[C@H]1CC[C@H]2[C@@H]3CC=C4C[C@@H](O)CC[C@]4(C)[C@H]3CC[C@]12C)C(C)C`, the call was inactive. Turning to `CC1CC(=O)C2CC12C(C)(O)CO` (stereo not given), the compound was classed as inactive. In the case of `COc1cc(O)cc(O)c1C(=O)/C=C/c1ccc(O)cc1`, the call was inactive. For `CC(=O)OC(C(=O)/C=C(\C)CCCC1=CC(=O)OC1)C(C)C` (stereo not given), the call was inactive. Next, `COc1c2c(nc3occc13)C(CC=C(C)C)(OC)C(O)CC2` (stereo not given): “inactive”; `O=c1ccc2ccc(O)cc2o1`: “inactive”; `CC(C)CC(O)C(=O)NC(C)C(=O)NC(CC(C)C)C(=O)NCCCC(=O)O` (stereo not given): “inactive”. Next, `CC#CC#C/C=C1\C=CC2(OC=CC2OC(=O)C=C(C)C)O1` (stereo not given): “inactive”. Under `O=C(O)C12CCCC(CO)(CO)C1CCC13CC4C(CC12)C4(CO)C3` (stereo not given) stands “inactive”; under `CC1(C)CCC[C@@]2(C)C1C[C@H]1O[C@@]1(C)[C@]21CC[C@](C)(CC(=O)O)O1` (stereo not given in full), “inactive”.

These data come from PubChem BioAssay AID1347383 (Zoeller Lab, School of Medicine, Boston University, 2020).
